From PubChem BioAssay
This excerpt belongs to a sample that is enriched for hits.
Dicer processing: inhibitors of human Dicer processing of pre-microRNA; cat-ELCCA pre-miR-21 Dicer processing, chemiluminescence; stronger effect = higher value; z-score at 25 µM; 6% of 47,000 active; AID 1347074; in the data active = z-score above about 3, passing the limit was not always enough;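 note: plate controls were vehicle for no effect and no enzyme for full effect; higher signal means more uncleaved substrate so more Dicer inhibition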
Target sequence (Q9UPY3 whole entry, looked up): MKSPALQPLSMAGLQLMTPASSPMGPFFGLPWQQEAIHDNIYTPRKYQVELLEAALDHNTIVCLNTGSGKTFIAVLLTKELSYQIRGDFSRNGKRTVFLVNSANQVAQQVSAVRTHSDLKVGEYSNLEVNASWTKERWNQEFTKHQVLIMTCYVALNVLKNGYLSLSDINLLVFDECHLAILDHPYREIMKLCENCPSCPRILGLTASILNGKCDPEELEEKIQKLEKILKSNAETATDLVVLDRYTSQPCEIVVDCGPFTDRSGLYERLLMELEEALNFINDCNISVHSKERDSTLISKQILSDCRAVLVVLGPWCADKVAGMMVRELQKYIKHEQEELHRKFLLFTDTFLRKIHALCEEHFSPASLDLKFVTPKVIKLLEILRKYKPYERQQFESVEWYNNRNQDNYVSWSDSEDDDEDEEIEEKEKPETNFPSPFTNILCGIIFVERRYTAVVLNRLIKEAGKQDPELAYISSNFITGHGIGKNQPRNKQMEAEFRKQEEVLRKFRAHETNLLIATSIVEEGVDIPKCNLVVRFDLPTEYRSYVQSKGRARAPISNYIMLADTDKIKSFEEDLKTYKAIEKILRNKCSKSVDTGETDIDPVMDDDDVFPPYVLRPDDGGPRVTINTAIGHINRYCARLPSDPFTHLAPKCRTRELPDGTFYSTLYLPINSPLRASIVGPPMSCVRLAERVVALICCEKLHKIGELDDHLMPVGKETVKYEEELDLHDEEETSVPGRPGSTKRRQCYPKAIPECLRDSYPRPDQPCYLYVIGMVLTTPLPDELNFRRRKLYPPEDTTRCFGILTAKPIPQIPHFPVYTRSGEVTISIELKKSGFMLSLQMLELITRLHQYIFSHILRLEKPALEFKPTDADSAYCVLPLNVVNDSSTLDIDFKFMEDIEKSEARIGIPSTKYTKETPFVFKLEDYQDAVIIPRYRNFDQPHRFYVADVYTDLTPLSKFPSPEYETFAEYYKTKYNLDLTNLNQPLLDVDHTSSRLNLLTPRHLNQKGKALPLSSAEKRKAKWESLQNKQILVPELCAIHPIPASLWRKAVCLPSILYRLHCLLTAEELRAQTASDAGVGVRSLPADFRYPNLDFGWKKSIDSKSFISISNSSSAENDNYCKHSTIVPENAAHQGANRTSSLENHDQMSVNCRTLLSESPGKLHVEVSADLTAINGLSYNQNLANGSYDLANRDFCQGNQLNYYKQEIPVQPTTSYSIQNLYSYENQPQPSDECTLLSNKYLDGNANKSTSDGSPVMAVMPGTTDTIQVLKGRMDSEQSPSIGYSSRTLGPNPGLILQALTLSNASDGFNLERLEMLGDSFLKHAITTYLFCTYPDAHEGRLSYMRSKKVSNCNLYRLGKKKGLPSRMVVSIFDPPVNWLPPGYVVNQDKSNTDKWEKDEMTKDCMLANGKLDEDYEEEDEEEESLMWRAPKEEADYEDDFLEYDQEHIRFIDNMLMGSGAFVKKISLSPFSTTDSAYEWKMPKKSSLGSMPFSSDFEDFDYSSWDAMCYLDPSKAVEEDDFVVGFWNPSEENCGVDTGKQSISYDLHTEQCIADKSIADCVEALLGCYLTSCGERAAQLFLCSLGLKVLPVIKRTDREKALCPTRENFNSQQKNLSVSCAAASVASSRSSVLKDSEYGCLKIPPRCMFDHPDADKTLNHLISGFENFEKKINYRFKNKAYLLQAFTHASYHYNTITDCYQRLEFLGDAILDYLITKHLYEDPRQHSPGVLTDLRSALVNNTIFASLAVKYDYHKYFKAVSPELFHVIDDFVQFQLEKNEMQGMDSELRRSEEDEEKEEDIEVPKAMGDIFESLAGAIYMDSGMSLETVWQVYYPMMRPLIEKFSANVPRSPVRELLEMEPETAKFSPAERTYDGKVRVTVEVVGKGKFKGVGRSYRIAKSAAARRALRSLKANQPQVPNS
Starred values were filed as active, the others as inactive.

SMILES | Dicer processing
CC1=NN(c2ccccc2)C(=O)C1C(=O)c1ccc(Br)cc1 (stereo unspecified) | -2.8
O=C(Nc1ccc2c(c1)OCCO2)c1cccc(C(=O)Nc2ccc3c(c2)OCCO3)n1 | -0.09
Cn1c([N+](=O)[O-])cnc1C=Nc1ccc(Oc2ccc(F)cc2)nc1 | -0.01
c1ccc(-c2nnc3c4cnn(-c5ccccc5)c4ncn23)cc1 | 3.1*
Nc1ccc(Oc2ccc3nc(-c4ccc(N)cc4)[nH]c3c2)cc1 | 0.25
Nc1nc(SCc2ccc(Cl)cc2)n[nH]1 | 0.27
CCCCN1C(=O)C2(/C(=C(/O)c3ccc4c(c3)CC(C)O4)C(=O)C(=O)N2CCOC)c2ccccc21 (stereo unspecified) | 4.9*
CCCN(CCC)CC(O)COc1ccc2ccccc2c1 (stereo unspecified) | 1.3
O=C(O)C(Cc1ccccc1)N1C(=O)C2CCCCC2C1=O (stereo unspecified) | 1.7
COc1ccc(C2Oc3c(OC)cccc3C3CC(c4ccccc4O)=NN32)cc1OC (stereo unspecified) | -0.41
CCn1c(NCCCO)nc2c1c(=O)[nH]c(=O)n2C | 0.94
CCCCCCNC(=O)NC(Cc1ccccc1)C(=O)O (stereo unspecified) | -0.67
COc1ccc(-c2nnc(SCc3cccc4ccccc34)o2)cc1 | -0.09
Clc1cccc(Cl)c1Cn1nnc(N2CCOCC2)n1 | -0.27
COc1ccc(/C(O)=C2/C(=O)C(=O)N(CCc3ccccc3)C2c2ccc(OC)cc2)cc1 (stereo unspecified) | -0.72
COC(=O)/C(C#N)=C/c1ccc(Cl)cc1Cl | -0.61
CCOC(=O)/C(C#N)=C(/SC)N(C)C | 0.7
COc1ccc(-c2cnn3c(C(F)(F)F)cc(C)nc23)cc1OC | -0.43
O=C1CN(CC(=O)N2CCN(c3ccc(F)cc3)CC2)c2ccccc2O1 | -3.2
O=C1C=C(NCc2ccco2)CC(c2ccccc2)C1 (stereo unspecified) | 1.2
Clc1ccc(Cc2nc(-c3ccccc3)cs2)cc1 | -0.36
O=C(NNC1=Nc2ccccc2SC1)c1cccs1 | -1.2
Cc1ccc(C(=O)n2nc(C)c(Sc3nccn3C)c2C)cc1 | -0.79
Cc1ccc(N2C(=O)SC(Nc3ccc(C(=O)O)cc3)C2=O)cc1 (stereo unspecified) | 5.4*
O=C(NCC1CC1)NC(=O)c1c(Cl)cccc1Cl | -2.1
SMILES | Dicer processing
N#Cc1nc(COc2ccccc2Cl)oc1N1CCOCC1 | 0.78
O=C(O)COCC(=O)N1CCC(n2cccc2)CC1 | -0.37
Nc1ccc2nc(/C=C/c3ccccc3)[nH]c2c1 | 3.2*
Clc1ccc(-c2nn3c(-c4ccccc4)nnc3s2)cc1 | 3.1*
COc1ccc(OCC(O)Cn2c[n+](C)c3ccccc32)cc1 (stereo unspecified) | -0.74
COc1cccc(=O)c2c(C)n(CC(=O)c3ccccc3)c(C)c12 | 3.2*
N#C/C=C/c1cn(Cc2ccccc2)c2ccc([N+](=O)[O-])cc12 | 1.3
O=C(c1ccco1)N1CCN(c2ncccc2C(F)(F)F)CC1 | -1
COc1ccc(OCc2c(C#N)c3ccccc3n2C)cc1 | 0.02
Cc1cc(OC(=O)c2c(-c3ccccc3)noc2C)n(-c2ccccc2)n1 | -2.2
COc1ccc(N(C2C=CS(=O)(=O)C2)S(=O)(=O)c2ccc(C)cc2)cc1 (stereo unspecified) | 0.17
COCc1cc(=O)n2[nH]c(NC(C)=O)nc2n1 | 8.6
CC(C)Cc1nc(SCC(=O)c2ccccc2)n[nH]1 | -0.18
Cc1cc(C)c2c(=O)c(/C=C3/SC(=S)N(c4cccc(Cl)c4)C3=O)coc2c1 | -1.8
CC(C)(C)C(=O)c1cn(CC(=O)O)c2ccccc12 | 0.33
Cc1nnc(Sc2ncc([N+](=O)[O-])s2)n1-c1ccc(OCc2ccccc2)cc1 | -0.49
Cc1cccc(/C=C/c2nn3c(-c4ccco4)nnc3s2)c1 | 3.4*
CCOc1ccc(Cl)cc1S(=O)(=O)NCc1ccccn1 | 0.45
COC(=O)c1cc(OCC(F)(F)F)nc(OCC(F)(F)F)c1 | -1.1
Cc1nn2c3c(cnc2c1-c1ccc(F)cc1)C(=O)CC(c1cccs1)C3 (stereo unspecified) | 4.2*
COc1cc(OC)cc(N2C(=O)c3nccnc3C2=O)c1 | 12
COc1ccc(OC)c(C2N=C(N)Nc3nc4ccccc4n32)c1 (stereo unspecified) | -1.2
CCOC(=O)c1c(C)oc2ccc(NS(=O)(=O)c3ccc(Cl)cc3)cc12 | 3.6*
COc1cccc(-n2c(/C=C/c3cn(C)c4ccccc34)nc3ccccc3c2=O)c1 | 6.8
Cc1ccccc1OC1C(=O)N(Cc2ccc3c(c2)OCO3)C1c1ccc(F)cc1 (stereo unspecified) | 1.5
SMILES | Dicer processing
COc1ccc(S(=O)(=O)N2CCN(C)CC2)cc1C | 4*
Cc1c(NC(=O)c2ncn[nH]2)c(=O)n(-c2ccccc2)n1C | 1.1
O=C(Nc1nnc(CCS(=O)(=O)c2ccc3ccccc3c2)s1)C1CCCCC1 | -0.45
COc1ccc(CCNC(=S)NCCc2ccccc2)cc1OC | 0.7
Cc1c(C)n(C(=O)CSc2nc(O)cc(=O)[nH]2)c2ccccc12 | -1.2
O=C(O)COc1ccc(-c2nc3ccccc3s2)cc1 | 1
COc1ccc(-c2nc(-c3ccc(C)cc3)no2)cc1 | -5.2
CN(C)c1ccc(CC(C#N)c2ccc(N)cc2)cc1 (stereo unspecified) | 0.43
COc1nccnc1NS(=O)(=O)c1ccc(NC(=O)c2cc(Cl)cc(Cl)c2)cc1 | 2.2
Cc1ccc(-c2n[nH]c(=S)o2)cc1 | 4.8*
C/C(=N\NC1=NCCN1)c1ccc(Br)cc1 | -0.75
O=c1[nH]cnc2nc(N3CCOCC3)ncc12 | -1
OCC1OC(Nc2ccc(Cl)cc2)C(O)C(O)C1O (stereo unspecified) | 3.4*
Cc1ccc(NS(=O)(=O)c2ccc(S(N)(=O)=O)cc2)cc1 | -1.7
c1ccc(Nc2nc(-c3ccccc3)nc3ccccc23)cc1 | 0.12
CC(=O)c1ccc(NC(=O)CN2CCN(CC(=O)Nc3ccc(C(C)=O)cc3)CC2)cc1 | 1.6
Cc1ccc(OCc2nc3c4c5c(sc4ncn3n2)CCCC5)cc1 | 2
Cc1ccc(Cn2c(-c3nonc3N)nc3ccccc32)cc1 | -0.74
Cc1ccc(NC(=S)N(Cc2ccc(N(C)C)cc2)C(C)C)c(Cl)c1 | 0.5
Cc1ccc(-c2cc3nc(-c4cccnc4)cc(C(F)(F)F)n3n2)cc1 | -0.17
CCN(CCC#N)c1ccc(N=Nc2c(O)ccc3ccccc23)cc1 | 6.1*
